Results reported in PubChem BioAssay (NCATS).
Inconclusive results are not listed. The source made the active and inactive calls. Calls come from the whole dose curve; as a rule, active = well fitted curve in the direction sought with a large enough effect; inconclusive = small, poorly fitted or top-dose-only effect, or another doubt; inactive = no such curve, though single readings can be large; an effect the other way counts as inactive or inconclusive.

Legend:
[1] = Quantitative High-Throughput drug screen in 47 multiple myeloma cell lines against the NCATS MIPE library collection: KHM11_PLB cell viability assay (AID 1918962); note: nearly all actives have a fitted effect of over 35% in size
How it was run: (§1)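 Steps: seed 500 cells per well; pin-transfer MIPE 4.0 library; incubate 48 h at 37C, 5% CO2, humidified; add CellTiter-Glo, 5 min room temperature; read luminescence.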

[2] = Quantitative High-Throughput drug screen in 47 multiple myeloma cell lines against the NCATS MIPE library collection: JIM1_ECACC cell viability assay (AID 1918964)
How it was run: (§2)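 Inhibition of cell viability is measured here. Each line was plated at 500 cells per well, treated with MIPE 4.0 drugs, kept 48 hours at 37C, then assayed for ATP content by CellTiter-Glo luminescence.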

[3] = Quantitative High-Throughput drug screen in 47 multiple myeloma cell lines against the NCATS MIPE library collection: INA6_PLB cell viability assay (AID 1918965; note: nearly all actives have a fitted effect of over 55% in size)
How it was run: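 CellTiter-Glo luminescence (ATP) after 48 h compound exposure, 37C/5% CO2; 500 cells/well; MIPE 4.0 approved/investigational drugs pinned in; DMSO = 100%, media only = 0% viability.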

[4] = Quantitative High-Throughput drug screen in 47 multiple myeloma cell lines against the NCATS MIPE library collection: JJN3_DSMZ cell viability assay (AID 1918966; note: nearly all actives have a fitted effect of over 50% in size)
How it was run: as §2

[5] = Quantitative High-Throughput drug screen in 47 multiple myeloma cell lines against the NCATS MIPE library collection: H1112_PLB cell viability assay (AID 1918967; note: nearly all actives have a fitted effect of over 30% in size)
How it was run: as §2

[6] = Quantitative High-Throughput drug screen in 47 multiple myeloma cell lines against the NCATS MIPE library collection: Karpas25_ECACC cell viability assay (AID 1918968; note: nearly all actives have a fitted effect of over 35% in size)
How it was run: as §2

[7] = Quantitative High-Throughput drug screen in 47 multiple myeloma cell lines against the NCATS MIPE library collection: KMS12BM_JCRB cell viability assay (AID 1918971); note: nearly all actives have a fitted effect of over 35% in size
How it was run: as §1

[8] = Quantitative High-Throughput drug screen in 47 multiple myeloma cell lines against the NCATS MIPE library collection: JIM3_ECACC cell viability assay (AID 1918963; note: nearly all actives have a fitted effect of over 35% in size)
How it was run: as §1

[9] = Quantitative High-Throughput drug screen in 47 multiple myeloma cell lines against the NCATS MIPE library collection: KMS27_JCRB cell viability assay (AID 1918970); note: nearly all actives have a fitted effect of over 30% in size
How it was run: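 KMS27_JCRB myeloma cells, 500 per well, exposed 48 h at 37 C, 5% CO2 to MIPE 4.0 compounds. Viability from ATP by CellTiter-Glo luminescence, normalized to DMSO (100%) and medium-only (0%) wells.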

Measured: Potency
Potency is the fitted concentration of half-maximal effect.

N#CCNC(=O)c1ccc(-c2ccnc(Nc3ccc(N4CCOCC4)cc3)n2)cc1
inactive: [2]
active: [1] 4.69 µM | [3] 1.32 µM | [4] 13.2 µM | [5] 18.7 µM | [6] 9.35 µM | [7] 14.8 µM

CC[C@H](CO)Nc1nc(NCc2ccccc2)c2ncn(C(C)C)c2n1
active: [1] 18.7 µM | [8] 26.4 µM | [5] 18.7 µM | [6] 20.9 µM

O=C(Nc1ncc(-c2cc(C(F)F)nn2-c2c(Cl)cccc2Cl)s1)C1CC1
active: [1] 0.935 µM | [8] 0.264 µM | [3] 0.296 µM | [5] 0.469 µM | [6] 0.662 µM | [7] 1.05 µM

CCN1CCN(Cc2ccc(-c3cc4c(N[C@H](C)c5ccccc5)ncnc4[nH]3)cc2)CC1
active: [1] 5.9 µM | [8] 0.469 µM | [3] 0.418 µM | [6] 2.09 µM | [9] 0.0166 µM

C=CC(=O)Nc1cccc(Oc2nc(Nc3ccc(N4CCN(C)CC4)cc3)ncc2Cl)c1
active: [1] 16.6 µM | [3] 2.96 µM | [4] 18.7 µM | [5] 5.9 µM | [6] 3.72 µM

Clc1cccc(-n2nnnc2NCc2ccccc2Oc2ccccn2)c1Cl
inactive: [1] | [8] | [3] | [5]

CN(C)c1nc(Cc2ccc(NC(=O)c3ccc4ccccc4c3)cc2)nc(Cl)c1CC(=O)O
active: [9] 0.0526 µM
inactive: [1] | [8] | [3] | [5] | [7]

CNC(=O)CN1CCC(Oc2cc3c(Nc4cccc(Cl)c4F)ncnc3cc2OC)CC1
active: [1] 0.0372 µM | [8] 0.0332 µM | [3] 0.0235 µM | [6] 0.0187 µM | [9] 0.001 µM | [7] 0.0187 µM

CCS(=O)(=O)c1cccc(-c2cc(C(=O)NC3CCN(C)CC3)c(C)c3[nH]c4ncc(C)cc4c23)c1
active: [1] 0.526 µM | [2] 0.935 µM | [3] 0.418 µM | [5] 4.69 µM | [6] 1.18 µM | [7] 5.9 µM

CC(=O)Nc1sc2c(c1-c1nc3ccccc3s1)CNC2
active: [1] 26.4 µM | [8] 18.7 µM | [3] 3.72 µM | [4] 16.6 µM | [7] 11.8 µM
inactive: [9]

O=c1[nH]c(=O)n(C2CCCO2)cc1F (stereo unspecified)
active: [7] 19.1 µM
inactive: [1] | [8] | [4] | [5] | [6]

O=C(CCCCCCC(=O)Nc1ccc([C@H]2O[C@@H](CSc3nc(-c4ccccc4)c(-c4ccccc4)o3)C[C@@H](c3ccc(CO)cc3)O2)cc1)NO
active: [1] 14.8 µM | [8] 23.5 µM | [3] 5.26 µM | [5] 13.2 µM | [6] 9.35 µM
inactive: [9]

COc1cccc(-c2ccc(NC(=O)C3=C(C(=O)O)CCC3)c(F)c2)c1
active: [8] 23.5 µM | [3] 4.69 µM | [7] 20.9 µM
inactive: [1] | [5] | [6]

CN(C)CC=CC(=O)Nc1cc2c(Nc3ccc(F)c(Cl)c3)ncnc2cc1O[C@H]1CCOC1
active: [1] 7.43 µM | [2] 2.96 µM | [3] 2.09 µM | [5] 5.9 µM | [6] 1.32 µM | [9] 2.64 µM | [7] 16.6 µM

COC(=O)Nc1nc2ccc(C(=O)c3ccc(F)cc3)cc2[nH]1
active: [1] 0.264 µM | [8] 0.59 µM | [3] 0.418 µM | [4] 2.35 µM | [7] 0.833 µM

NCC(=O)Nc1ccc(-n2nc(C(F)(F)F)cc2-c2ccc3c(ccc4ccccc43)c2)cc1
active: [1] 26.4 µM | [8] 18.7 µM | [3] 18.7 µM | [5] 20.9 µM | [6] 16.6 µM

CC(O)C1C(=O)N2C(C(=O)O)=C(SC3CNC(C(=O)N(C)C)C3)C(C)C12 (stereo unspecified)
not listed: [2] | [4] | [6]
inactive: all other assays above

O=C(C=Cc1cccc(S(=O)(=O)Nc2ccccc2)c1)NO
active: [1] 3.82 µM | [3] 0.762 µM | [4] 3.4 µM | [5] 5.4 µM | [6] 1.08 µM | [9] 2.7 µM | [7] 1.91 µM

COc1ccc(CC2SC(=O)NC2=O)cc1C(=O)NCc1ccc(C(F)(F)F)cc1 (stereo unspecified)
inactive: [1] | [5] | [9] | [7]
active: [6] 5.9 µM

Cc1cccc(C=NNc2cc(N3CCOCC3)nc(OCCc3ccccn3)n2)c1
active: [8] 2.35 µM | [2] 0.935 µM | [3] 14.8 µM | [6] 13.2 µM | [7] 14.8 µM

C[C@@H]1CN(CC(=O)Nc2ccc3c(c2)Cc2cccc(-c4cc(=O)cc(N5CCOCC5)o4)c2S3)C[C@H](C)O1
active: [8] 13.2 µM | [3] 11.8 µM | [4] 13.2 µM | [6] 4.18 µM | [9] 18.7 µM | [7] 20.9 µM

CC(NCc1ccc2c(c1)nc(NC(=O)c1ccc(-c3cn[nH]c3)s1)n2CC(C)(C)O)C(C)(C)C (stereo unspecified)
active: [1] 0.0935 µM | [3] 0.0833 µM | [4] 0.264 µM | [5] 0.469 µM | [9] 0.0833 µM | [7] 1.05 µM

CCCCc1nc2cc(C=CC(=O)NO)ccc2n1CCN(CC)CC
active: [1] 1.48 µM | [4] 0.743 µM | [5] 1.87 µM | [6] 0.372 µM | [7] 0.059 µM

CC1COC2(CCN(c3nc(=O)c4cc(C(F)(F)F)cc([N+](=O)[O-])c4s3)CC2)O1 (stereo unspecified)
not listed: [1] | [9]
inactive: all other assays above

COc1cc(C(C)C)c2c(c1)S(=O)(=O)N(COc1cc(=O)n3cccc(OCCN4CCCCC4)c3n1)C2=O
active: [8] 18.7 µM | [3] 13.2 µM | [5] 14.8 µM | [6] 13.2 µM
